# Compounds with a hit are over-represented: about 3% of the library has one in this group of screens.
# Shn3 3UTR inh: inhibitors of Schnurri-3 3'UTR reporter in osteoblasts. Clone20 osteoblast Shn3 3'UTR firefly luciferase, 24 h. inhibition, % at 12.5 µM. actives 0.52% (n = 360,000);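 active means mean inhibition of at least 75% with every replicate also reaching 75%; inconclusive means mean inhibition at least 75% but some replicate below; inactive means mean inhibition below 75%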;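 further: 0% = median of neutral control wells and 100% = pilot-screen positive control compound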
# PAX8 inh HTS: lowers PAX8-driven luciferase in RMG-I cells; RMG-I TPO-luciferase reporter, SteadyGlo, 24 h; inhibition, % at 12.6 µM; actives 1.2% (n = 360,000);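 active means mean replicate inhibition at least 60% with every replicate also reaching 60%; inconclusive means only one of the two criteria is met; inactive means mean below 60% and not all replicates reaching 60%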;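 further: luciferase light reporting Pax8 driven TPO promoter activity; plate controls were median of neutral control wells for no effect and mitoxantrone controls for full effect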
# ABHD5-PLIN5 inh: inhibitors of human ABHD5-perilipin-5 interaction | Q00G26+Q8WTS1 | Split G. princeps luciferase complementation, luminescence, 4 h | inhibition, % at 4 µM | actives 0.78% (n = 360,000) | AID 602281;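 active means inhibition above the mean inhibition across every tested compound plus 3 SD, cut at about 22% in these data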;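 further: 0% = DMSO only wells and the 100% control is not disclosed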
# Peg3 prom inh-1: inhibitors of Peg3 promoter. inhibition, % at 20 µM. AID 588405. HeLa PEG-Prom luciferase reporter, luminescence, overnight. actives 1.7% (n = 360,000);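 active means inhibition of at least 50% at 20 µM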
# TRPM1 prom inh: MITF TRPM1 promoter inhibition in SK-MEL-5 cells; SK-MEL-5 TRPM1 promoter luciferase, 24 h; inhibition, % at 12.5 µM; actives 0.83% (n = 330,000);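 active means mean inhibition across replicates of 60% or more, whatever share of single replicates reaches that level; inconclusive means some that reach 60%, reason not given; inactive means mean inhibition across replicates below 60%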
# EWS-Fli inh: EWS/Fli transcriptional activity inhibition. AID 651661. actives 0.67% (n = 350,000). inhibition, % at 12.6 µM. A673 NR0B1-luciferase reporter, viability-normalised;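 active means mean inhibition of at least 50% after viability correction, with every replicate also passing that limit; inconclusive means mean reaches 50% but only one of two replicates passes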;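 further: firefly luciferase signal divided by Alamar Blue viability fluorescence both relative to DMSO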
# Peg3 prom inh-2: confirmation of Peg3 promoter inhibitors | inhibition, % at 20 µM | shares compounds with Peg3 prom inh-1 | HeLa PEG-Prom luciferase reporter, luminescence, overnight | actives 84% (n = 1,300) | AID 602417;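 active means at 20 µM dose, 40% or more inhibition averaged across four replicates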
# Starred values were filed as active, the others as inactive; ? = inconclusive; nt = not tested or not shown.
SMILES,Shn3 3UTR inh,PAX8 inh HTS,ABHD5-PLIN5 inh,Peg3 prom inh-1,TRPM1 prom inh,EWS-Fli inh,Peg3 prom inh-2
COc1ccc(/C=C/c2nc3ccccc3n2C)cc1,73,88*,7,68*,36,81*,78*
CCCNC(=O)N1CC2(CCN(C(=O)c3ccncc3)CC2)c2c([nH]c3cc(OC)ccc23)[C@@H]1CO,nt,nt,nt,nt,nt,-13,nt
COC(=O)COc1ccc(/C=C2/NC(=O)N(CC(=O)OC)C2=O)cc1,10,38,1,0,15,13,nt
Cc1cc(=O)oc2cc(OCC(=O)c3ccc4c(c3)NC(=O)CO4)ccc12,-7,5,2,53*,1,10,5
O=C(NCc1ccncc1)[C@@H]1N[C@@H]2c3ccc(/C=C/c4ccccc4)c(=O)n3C[C@@H]2[C@H]1CO,nt,12,nt,nt,nt,-7,nt
CC1(C)CC(NC(=O)c2sc3cc(Cl)ccc3c2Cl)CC(C)(C)N1,32,9,10,91*,-8,3,100*
CC(=O)NC(c1ccc(Cl)cc1Cl)c1ccc2cccnc2c1O (stereo not given),89*,83*,8,56*,52,47,59*
CC(=O)c1c(C)n([O-])c2cc(F)c(F)cc2[n+]1=O,1,35,4,33,39,63*,nt
COc1ccc(-c2nsc3c(N4CCCCC4C)ncnc23)cc1 (stereo not given),82,?,-5,97*,86*,83*,85*
COc1ccc(-c2cc3nc(C)n(N)c(=O)c3s2)cc1,89*,86*,-4,95*,79*,90*,95*
C[C@H](CO)N1C[C@H](C)[C@@H](CN(C)S(=O)(=O)c2cn(C)cn2)OCCCC[C@H](C)Oc2ccc(NC(=O)NC3CCCCC3)cc2C1=O,nt,18,nt,nt,nt,-2,nt
CCOC(CNc1ncnc2sc(-c3ccccc3)cc12)OCC,-18,-14,-3,-26,-31,-3,nt
COc1ccc(-n2cc(-c3ccccc3)c3c(N4CCOCC4)ncnc32)cc1,24,64*,3,61*,9,20,68*
CCCN(C)C[C@@H]1Oc2cc(-c3cccc(F)c3)ccc2S(=O)(=O)N([C@@H](C)CO)C[C@@H]1C,nt,6,nt,nt,nt,-1,nt
COC(=O)c1ccc(OCC2c3cc(OC)c(OC)cc3CCN2C(=O)c2ccco2)cc1 (stereo not given),57,nt,3,60*,-1,14,45*
COc1cc2nc(SCC(=O)NCc3ccco3)n(Cc3ccc(Cl)cc3)c(=O)c2cc1OC,36,-12,1,51*,62*,nt,12
CN1/C(=C\C(=O)c2cccnc2)C(C)(C)c2ccccc21,-27,-20,-3,-56,-20,-17,nt
COC(=O)c1sc(NC(=O)C2c3ccccc3Oc3ccccc32)c(C(=O)OC)c1C,81,21,0,-76,7,nt,nt
CC=Cc1ccc2n(c1=O)C[C@@H]1[C@@H](CO)[C@H](C(=O)NCCc3ccncc3)[C@H]2N1CCc1ccccc1 (mixture of isomers),nt,11,nt,nt,nt,-6,nt
Nc1ccc2c(c1)C(=NO)c1cc([N+](=O)[O-])ccc1-2,11,-76,7,44,22,-51,nt
O=C(Nc1ccc(Cl)cc1)Nc1ccccc1Sc1ncc([N+](=O)[O-])s1,-23,-39,-19,-70,53,12,nt
Cc1noc(C)c1S(=O)(=O)N(C)C[C@@H]1Oc2ccc(NC(=O)Nc3ccccc3)cc2CC(=O)N([C@H](C)CO)C[C@H]1C,nt,18,nt,nt,nt,-7,nt
CCn1ncc(CN2CCC(C(=O)Nc3cccc(-c4cccc(F)c4)c3)CC2)c1C,-15,5,9,41,3,nt,nt
COC(=O)Cn1c(O)c(N=NC(=O)CNC(=O)c2ccc3c(c2)OCCO3)c2ccccc21,9,10,-8,-12,-7,nt,nt
CCCCCCN1C[C@H](n2cc(-c3ccc(F)cc3)nn2)[C@@H](O)C[C@@H]1c1ccccc1,6,10,-2,2,nt,1,nt
SMILES,Shn3 3UTR inh,PAX8 inh HTS,ABHD5-PLIN5 inh,Peg3 prom inh-1,TRPM1 prom inh,EWS-Fli inh,Peg3 prom inh-2
C[C@@H]1CN([C@H](C)CO)C(=O)Cc2cc(NC(=O)Nc3ccccc3)ccc2O[C@@H]1CN(C)Cc1ccccc1,nt,-16,nt,nt,nt,3,nt
CCOC(=O)c1cc2c(=O)n3ccccc3nc2n(CCOC)c1=NC(=O)c1c(-c2c(F)cccc2Cl)noc1C,31,-1,4,53*,1,12,30
COc1cccc(/C=N/Nc2ncnc(N)c2[N+](=O)[O-])c1OC,2,nt,3,47,32,nt,nt
COc1ccc(C#Cc2ccc([C@H]3[C@@H](CO)N4CCCCN(C(=O)Nc5ccc(F)cc5)C[C@H]34)cc2)cc1,nt,-1,nt,nt,nt,nt,nt
O=[N+]([O-])c1cc(/C=N/NC(=S)Nc2ccccc2Cl)ccc1Cl,-16,4,-7,96*,?,24,17
CN1CCN(c2ccc(-c3cccc(NC(=O)COc4ccc(Cl)cc4Cl)c3)nn2)CC1,8,-80,13,54*,-21,32,16
COc1cccc(Nc2nc(C(N)C3CCCCC3)cs2)n1 (stereo not given),23,-12,-12,96*,nt,3,63*
Cc1ccc(-c2nc(C(Cl)Cl)c3ccccc3n2)cc1,55,-8,1,111*,17,59*,99*
Cc1nn(C(C)(C)C)c(C)c1/C=N/OC(=O)Nc1ccc(Cl)c(Cl)c1,nt,1,-4,106*,53,9,97*
COc1cc(/C=C/c2ccc3cccc(O)c3n2)ccc1O,22,-7,2,103*,25,-74,57*
COc1ccc(-c2cc3nc4n(c(=O)c3s2)CCC4)cc1,41,nt,11,59*,51,?,32
CCS(=O)(=O)c1nnnn1-c1ccccc1S(C)(=O)=O,-36,nt,4,58*,48,18,38
Cc1noc(C)c1S(=O)(=O)Nc1ccc2c(c1)C(=O)N([C@H](C)CO)C[C@@H](C)[C@@H](CN(C)S(=O)(=O)c1ccc(F)cc1)OCCCC[C@H](C)O2,nt,-7,nt,nt,nt,-11,nt
C[C@@H]1CCCCO[C@H](CN(C)C(=O)Nc2ccc(C(F)(F)F)cc2)[C@H](C)CN([C@@H](C)CO)C(=O)c2cc(NC(=O)NC3CCCCC3)ccc2O1,nt,-17,nt,nt,nt,0,nt
COc1ccc(S(=O)(=O)Nc2ccc3c(c2)C(=O)N([C@H](C)CO)C[C@H](C)[C@@H](CN(C)Cc2ccccc2)OCCCC[C@H](C)O3)cc1,nt,-6,nt,nt,nt,2,nt
O=C(C[C@@H]1C/C=C\C[C@@H](Cc2ccc(F)cc2)C(=O)OC[C@@H](Cc2ccccc2)NC1=O)N[C@H](CO)Cc1ccccc1,10,9,-12,63*,-3,6,23
CCc1nc(Nc2ccc(N3CCN(C(C)=O)CC3)cc2)c2oc3ccccc3c2n1,31,nt,8,79*,-6,nt,68*
CCCC#Cc1ccc2c(c1)O[C@@H](CN(C)S(=O)(=O)c1cccc(OC)c1)[C@@H](C)CN([C@H](C)CO)S2(=O)=O,nt,38,nt,nt,nt,23,nt

# Bioassay records as filed in PubChem BioAssay.
